# Screening results deposited in PubChem by several laboratories.
# CCHF vOTU inh: CCHFV vOTU protease inhibition; inhibition, % at 11.5 µM; 370,000 compounds, 0.55% hits; Pep-AMC fluorescence; AID 651958; in the data active = inhibition above about 30%; note: 0% = vehicle wells with enzyme and 100% = no enzyme wells
# RecA intein inh: blocks M. tuberculosis RecA intein splicing; 290,000 compounds, 0.75% hits; P9WHJ3; AID 2221; cell-free RecA intein splicing, fluorescence; inhibition, % (test concentration not listed); in the data active = inhibition above about 30%;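 note: 0% = vehicle wells and 100% = reference inhibitor control wells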
# Target sequence (P9WHJ3 whole entry, looked up): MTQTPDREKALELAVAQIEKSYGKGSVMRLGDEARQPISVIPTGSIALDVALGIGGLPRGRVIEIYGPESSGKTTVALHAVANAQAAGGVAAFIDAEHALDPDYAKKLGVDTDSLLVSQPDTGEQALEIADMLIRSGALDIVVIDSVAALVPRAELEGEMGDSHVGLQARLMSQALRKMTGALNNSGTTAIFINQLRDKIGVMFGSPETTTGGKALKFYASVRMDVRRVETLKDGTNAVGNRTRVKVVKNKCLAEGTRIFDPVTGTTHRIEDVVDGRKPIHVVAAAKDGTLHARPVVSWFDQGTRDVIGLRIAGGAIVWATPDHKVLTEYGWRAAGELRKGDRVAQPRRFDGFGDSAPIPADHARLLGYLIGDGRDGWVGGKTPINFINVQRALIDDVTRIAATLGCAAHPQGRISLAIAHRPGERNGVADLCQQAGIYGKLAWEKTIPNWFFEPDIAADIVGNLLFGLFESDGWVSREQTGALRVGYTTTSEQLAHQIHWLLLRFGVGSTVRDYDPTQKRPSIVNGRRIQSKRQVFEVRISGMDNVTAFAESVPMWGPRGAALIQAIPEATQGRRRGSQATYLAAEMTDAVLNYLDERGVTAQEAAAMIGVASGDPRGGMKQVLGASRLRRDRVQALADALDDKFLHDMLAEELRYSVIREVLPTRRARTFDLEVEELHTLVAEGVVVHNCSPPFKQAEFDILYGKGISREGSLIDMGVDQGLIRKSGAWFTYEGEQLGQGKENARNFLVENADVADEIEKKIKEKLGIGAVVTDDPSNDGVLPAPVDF
# Mtb bLac sens: beta-lactam sensitization of Mtb H37Rv; M. tuberculosis H37Rv growth with meropenem, percent inhibition; 330,000 compounds, 0.27% hits; inhibition, % at 25 µM; AID 434955; call rule not given here;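 note: growth measured after seven days incubation then overnight dye step; 0% = bacteria only wells and 100% = bacteria with antibiotic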
# Yp Topo-I inh: Y. pestis Topo-I inhibition via cleavage products. Y. pestis Topo-I cleavage product accumulation, plate reader. activity, % at 10 µM. 360,000 compounds, 0.064% hits. AID 504884; in the data active = activity above about 50%, passing the limit was not always enough
# BJeLR lethal: kills HRASV12-expressing BJeLR cells; BJeLR (HRASV12) viability, CellTiter-Glo ATP luminescence, 48 h; inhibition, % (concentration not given with the values); 300,000 compounds, 0.17% hits; in the data active = inhibition above about 50%
# BioA inh: blocks M. tuberculosis BioA enzyme activity | purified M. tuberculosis BioA enzyme, plate reader | AID 602481 | 360,000 compounds, 0.096% hits | inhibition, % at 9.99 µM; in the data active = inhibition above about 40%
# * hit, by the source's call; / = no result shown. The list is not random: actives were taken first. Their share in the collection is about 1.1%.
SMILES,CCHF vOTU inh,RecA intein inh,Mtb bLac sens,Yp Topo-I inh,BJeLR lethal,BioA inh
O=[N+]([O-])c1c(Nc2cccc(O)c2)cc(Cl)c2nonc12,6,-5,96,-9,79*,1
O=[N+]([O-])c1cccc(C=Nc2cccc3ccccc23)c1O,-22,38*,25,-2,1,-3
COC(=O)c1ccc(C2C(Oc3ccc(OC)cc3)C(=O)N2CCc2ccc(F)cc2)cc1 (stereo unspecified),-8,0,16,67*,2,/
CC1(C)C[C@H]2C=C(C=O)[C@]3(C=O)C[C@]3(C)[C@H]2C1,-2,2,1,3,92*,-1
O=C(CCNc1ccc(Cc2ccncc2)cc1)c1cccc([N+](=O)[O-])c1,-15,1,69,0,-4,/
CO[C@@H](CN(C)S(=O)(=O)c1ccc(C)cc1)[C@@H](C)CN(Cc1ccccc1Cl)[C@H](C)CO,/,/,/,/,/,1
CCc1[nH]nc2c1C(c1ccc(C)o1)C(C#N)=C(N)O2 (stereo unspecified),-6,49*,-11,7,11,/
O=c1[nH]cc(NCc2ccccc2)c(=O)[nH]1,0,/,/,7,/,/
CCN(CC)c1ccc2nc3ccccc3[n+](CC)c2c1,/,/,99,131*,40,7
COc1ccc2c(C)cc(SCC(=O)NC3CCCC3)nc2c1,6,/,72,26,/,-1
COc1ccc(-c2cnc3c(c2)C(=O)N([C@H](C)CO)C[C@H](C)[C@@H](CN(C)C)O3)cc1,/,/,/,/,/,0
O=S(=O)(Nc1ccc(-n2cnnn2)cc1)c1ccccc1F,2,/,3,0,/,-1
COc1ccc(NC(=O)C(=O)NCC2CCCN2S(=O)(=O)c2ccc(C)cc2)cc1 (stereo unspecified),-5,-1,-12,29,51*,-1
COc1cccc(-c2nnc(SCc3nc4ccccc4[nH]3)n2N)c1,-13,-1,2,-6,0,/
c1ccc(-c2nc(Sc3ncnc4c3cnn4-c3ccccc3)n[nH]2)cc1,/,32*,93,/,-4,/
C[C@H]1CN([C@@H](C)CO)C(=O)c2cccc(NS(=O)(=O)c3cn(C)cn3)c2O[C@H]1CN(C)S(=O)(=O)c1ccc(Cl)cc1,/,/,/,/,/,6
FC(F)(F)c1nnc2c(Sc3ccc(Cl)cc3)nc3ccccc3n12,-3,5,-3,-8,59*,/
N#C/C(=N\Nc1ccccc1Cl)C(=O)c1ccccc1,-4,1,-10,9,3,0
COc1ccccc1NCC(=O)c1ccc(Cl)cc1,-4,5,-5,98*,3,/
N#CC1=C(N)Oc2n[nH]c(-c3cccs3)c2C1c1ccncc1 (stereo unspecified),11,60*,-4,2,1,3
Clc1ccc(CO/N=C(\Cn2ccnc2)c2ccc(Cl)cc2Cl)c(Cl)c1,/,32*,99,/,12,/
COC(=O)C1=NN(C(=O)c2cccc(Br)c2)C(O)(c2ccc(Cl)cc2)C1 (stereo unspecified),16,37*,9,17,3,2
COc1cccc(-c2ncc3ccccc3c2COC(=O)c2ccc(C(C)(C)C)cc2)c1,4,/,-6,17,/,-2
C[C@H]1CCCCO[C@H](CN(C)C(=O)Nc2ccccc2)[C@@H](C)CN([C@@H](C)CO)C(=O)c2cc(NS(=O)(=O)c3ccc(F)cc3)ccc2O1,/,/,/,/,/,-1
CCCCc1ccc(/C=C2\C(=O)c3ccccc3C(O)=C2C(=O)OCC)cc1,/,35*,6,/,12,/
SMILES,CCHF vOTU inh,RecA intein inh,Mtb bLac sens,Yp Topo-I inh,BJeLR lethal,BioA inh
CCC(=O)N[C@H]1C=C[C@H](CC(=O)NCC2CCCCC2)O[C@@H]1CO,/,/,/,/,/,-2
C=C(C)C(=O)NC1=NN(c2ccccc2)C(=O)C1,11,73*,-4,-1,-7,/
C[C@H]1CN([C@@H](C)CO)C(=O)Cc2cc(NC(=O)CCCCCC(=O)Nc3ccccc3N)ccc2O[C@H]1CN(C)C(=O)Nc1ccc(C(F)(F)F)cc1,/,/,/,/,/,-1
Cc1ccccc1S(=O)(=O)N1CCCCN2[C@H](C1)[C@H](c1ccc(-c3cccc(F)c3)cc1)[C@@H]2CO,/,/,/,/,/,0
CC(=O)NCCn1c(SCc2ccc(C)cc2C)nc2ccccc2c1=O,-6,6,6,4,9,2
C[C@@H]1CN([C@@H](C)CO)C(=O)Cc2cc(NC(=O)Cc3ccccc3)ccc2O[C@H]1CN(C)S(=O)(=O)c1ccccc1,/,/,/,/,/,2
C[C@H](CO)N1C[C@H](C)[C@@H](CN(C)S(=O)(=O)c2cn(C)cn2)Oc2cc(C3=CCCC3)ccc2S1(=O)=O,/,/,/,/,/,1
CC(=O)c1ccc(C(=O)N(C)C2CCCN(Cc3ccccc3F)C2)s1 (stereo unspecified),7,0,-7,-5,10,75*
COc1ccc(-c2cc3nc(C)n(N)c(=O)c3s2)cc1,-99,-5,-11,-3,99*,0
COc1ccccc1-c1nnc2sc(-c3ccc(N(C)C)cc3)nn12,-3,-8,3,-1,53*,-2
CCOC(=S)SCC(=O)Nc1nc(-c2ccccc2)cs1,4,43*,1,-6,2,-3
CCc1c(C)c(C#N)c2nc3ccccc3n2c1Cl,/,29,/,/,129*,/
Cc1cc(SCc2cc(=O)n3ccsc3n2)nc2ccccc12,-2,0,-1,3,-5,/
O=C(CO)N/N=C/c1cccc(Cl)c1Cl,1,1,5,-1,5,/
Cc1cccc(CSC(=N)N)c1,-15,-1,-1,-1,4,/
O=C1/C(=C\c2ccc(O)c(O)c2)SC(=S)N1Cc1ccccc1,13,23,10,-1,-3,2
CCN(CC)c1ccc2nc3ccc(N)cc3[n+](-c3ccccc3)c2c1,15,/,/,534*,/,22
CCC(C)Sc1cc(-c2nc3ccccn3c2NC2CCCCC2)ccc1OC (stereo unspecified),-5,14,100,11,-5,-2
C[C@@H]1CCCCO[C@@H](CN(C)S(=O)(=O)c2ccc(Cl)cc2)[C@H](C)CN([C@@H](C)CO)C(=O)c2cc(NC(=O)Nc3ccccc3)ccc2O1,/,/,/,/,/,-2
O=C(C[C@@H]1C=C[C@H](NC(=O)c2cccc(F)c2)[C@@H](CO)O1)NCc1ccc(Oc2ccccc2)cc1,/,/,/,/,/,3
O=C1CCN(S(=O)(=O)c2ccc(Cl)cc2)N1,-13,/,-4,5,4,-4
